Compound activity from PubChem.
In the library only some 2.4% were active in any assay of this set; here they are far more common.
POLB inh – inhibitors of human DNA polymerase beta; P06746; Pol beta primer extension/strand displacement, fluorescence kinetic; Potency, µM (highest dose often 114 µM), for inactives: at the highest dose activity change, negative = inhibition, actives largely listed as inhibitors; 340,000 tested, 1.3% active; note: % is set by controls: 0 for no effect and ±100 for the full control effect
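Pol beta (10 nM) was preincubated with compound for 15 min at room temperature. The reaction was then started with 50 nM substrate and read immediately and after a further 10 min at room temperature.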
POLI inh – blocks human DNA polymerase iota activity | AID 588590 | 390,000 tested, 1% active | Pol iota fluorescent replication assay, 10 min | Potency, µM (doses to about 115 µM), for inactives: top-dose activity, negative = inhibition, usual class: inhibitors | Q9UNA4
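Pol iota at 10 nM preincubated 15 min with compounds at room temperature; reaction started with fluorescent substrate, 50 nM final. Fluorescence read kinetically at 0 and 10 min; buffer-only wells as negative control.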
WRN helicase inh – WRN helicase (human) inhibition | AID 651768 | WRN helicase unwinding, fluorescent forked duplex, kinetic | Q14191 | 360,000 tested, 0.46% active | Potency, µM (doses to about 114 µM), without a hit: at the highest dose activity change, negative = inhibition, actives largely listed as inhibitors; note: % is set by controls: 0 for no effect and ±100 for the full control effect; nearly all actives have a fitted effect of over 55% in size
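Kinetic red-fluorescence monitoring (525/598 nm) tracks WRN helicase activity after 100 nM fluorophore-quencher forked duplex and 2 mM ATP are added to 20 nM enzyme pretreated 15 min at room temperature with compound.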
POLH inh – inhibitors of human DNA polymerase eta; Q9Y253; recombinant Pol eta, fluorescent DNA replication assay; Potency, µM (series often up to 114 µM), inactives show at the highest dose activity change, negative = inhibition, most hits filed as inhibitors; 390,000 tested, 1.2% active; AID 588591; note: % is set by controls: 0 for no effect and ±100 for the full control effect
Target sequence (Q9Y253 whole entry, looked up): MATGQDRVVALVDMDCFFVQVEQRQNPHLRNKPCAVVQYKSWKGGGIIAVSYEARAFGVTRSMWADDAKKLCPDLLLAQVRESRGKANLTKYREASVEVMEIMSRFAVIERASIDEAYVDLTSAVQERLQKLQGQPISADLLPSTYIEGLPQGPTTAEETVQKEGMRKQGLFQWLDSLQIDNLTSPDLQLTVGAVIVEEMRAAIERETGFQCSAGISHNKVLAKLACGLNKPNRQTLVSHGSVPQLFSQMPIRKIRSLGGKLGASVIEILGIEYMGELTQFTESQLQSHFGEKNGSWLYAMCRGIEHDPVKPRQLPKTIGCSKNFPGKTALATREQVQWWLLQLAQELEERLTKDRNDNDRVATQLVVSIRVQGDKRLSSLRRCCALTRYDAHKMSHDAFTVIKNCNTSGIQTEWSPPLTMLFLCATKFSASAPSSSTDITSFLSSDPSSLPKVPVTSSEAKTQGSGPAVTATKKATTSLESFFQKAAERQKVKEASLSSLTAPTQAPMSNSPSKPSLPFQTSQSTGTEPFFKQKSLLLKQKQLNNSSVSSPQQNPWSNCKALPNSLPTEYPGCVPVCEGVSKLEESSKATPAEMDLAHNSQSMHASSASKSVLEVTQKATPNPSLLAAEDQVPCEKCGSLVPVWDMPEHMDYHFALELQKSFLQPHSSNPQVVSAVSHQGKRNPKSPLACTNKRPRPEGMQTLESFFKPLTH
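Fluorescent replication assay: 50 nM final substrate added after a 15 min room-temperature compound preincubation with 10 nM enzyme. Signal taken at 0 min and again at 10 min.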
Pol kappa inh – DNA polymerase kappa (human) inhibition | Q9UBT6 | purified Pol kappa, fluorescent DNA synthesis assay, 10 min | Potency, µM (titrated, usually from 107 µM), without a hit: top-dose activity, negative = inhibition, usual class: inhibitors | 400,000 tested, 0.53% active | AID 588579; note: % is set by controls: 0 for no effect and ±100 for the full control effect
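10 nM Pol kappa preincubated 15 min at room temperature with compounds, then reaction started with substrate at 50 nM final. Fluorescence read kinetically at 0 and 10 min; buffer-only wells served as negative control.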
FEN1 inhibitor – blocks human flap endonuclease 1; P39748; Recombinant FEN1 flap cleavage, fluorescence, 15 min; Potency, µM (titrated, usually from 114 µM), inactives show top-dose activity change, negative = inhibition, hits mostly inhibitors; 390,000 tested, 0.35% active; AID 588795; note: % is set by controls: 0 for no effect and ±100 for the full control effect; nearly all actives have a fitted effect of over 65% in size
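Recombinant FEN1 (10 nM) was preincubated with pin-transferred compounds for 15 min at room temperature, then flap DNA substrate (50 nM final) was added. Plates were read at 0 and 15 min, and normalized concentration–response data were fitted to a four-parameter Hill equation.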
* = called active by the depositor; [ ] = another dose, or the depositor's remark. Calls come from the whole dose curve; as a rule, active = well fitted curve in the direction sought with a large enough effect; inconclusive = small, poorly fitted or top-dose-only effect, or another doubt; inactive = no such curve, though single readings can be large; an effect the other way counts as inactive or inconclusive. Potency is the fitted concentration of half-maximal effect.

O=c1cc(CSc2nnnn2-c2ccccc2)[nH]c2[nH]n(-c3ccccc3)c(=O)c12 was read as POLB inh -7.7%, POLI inh inconclusive, WRN helicase inh -12.9%[57.1 µM], POLH inh 13.4%, Pol kappa inh 39.8µM* and FEN1 inhibitor -3.9%.
`CC1CCC(O)C/C1=C\C=C1/CCCC2(C)C1CCC2C(C)/C=C/C(C)C(C)C` (configuration not stated) gave Pol kappa inh -14.8%[19.4 µM].
`O=C(O)C1CSC(c2ccncc2)N1` (configuration not stated) gave POLB inh -18.5%, POLI inh 14.6%, WRN helicase inh -32.0%, POLH inh 2.7%, Pol kappa inh -12.8% and FEN1 inhibitor -3.9%.
CCc1nnc(SCC(=O)N(C)c2ccccc2)c2cc3sccc3n12 was read as POLB inh -5.8%, POLI inh 5.7%, POLH inh 18.3%, Pol kappa inh -4.6% and FEN1 inhibitor 7.0%.
Screening CSc1ccc(/C=C/C(=O)NC(=O)c2ccccc2O)cc1 returned POLB inh 35.5µM*, POLI inh inconclusive, WRN helicase inh -22.3%, POLH inh -23.0%, Pol kappa inh -40.5% and FEN1 inhibitor -5.5%.
`COCCNC(=O)CCCn1c(SCC(=O)c2ccc(Br)cc2)nc2c(sc3ccccc32)c1=O` gave POLB inh -5.6%, POLI inh 26.6%, POLH inh 11.2%, Pol kappa inh -8.2% and FEN1 inhibitor -6.3%.
CCOC(=O)CCc1c(C)c2cc3c(c(C)c2oc1=O)OCN(CCc1ccccc1OC)C3 was read as POLB inh -0.7%, POLI inh -1.2%, POLH inh -9.8%, Pol kappa inh 0.0% and FEN1 inhibitor 2.5%.
O=C(COC(=O)c1ccc(NS(=O)(=O)c2cccs2)cc1)Nc1nc2c(F)c(F)c(F)cc2s1 was read as POLB inh 28.2µM*, POLI inh 39.8µM*, WRN helicase inh -34.6%, POLH inh 20µM*, Pol kappa inh inconclusive and FEN1 inhibitor -32.2%.
`CC1(OC(=O)C2CCCC2)C(=O)C=C2C=C(c3ccsc3)OC=C2C1=O` (configuration not stated) gave POLB inh 35.5µM*, POLI inh 44.7µM*, WRN helicase inh inconclusive, POLH inh 31.6µM*, Pol kappa inh inconclusive and FEN1 inhibitor inconclusive.
COc1ccc(Nc2cc(C)nc3c(C)c(C)ccc23)cc1 was read as POLB inh -27.2%, POLI inh -18.5%, POLH inh -15.4%, Pol kappa inh -2.6%[60.1 µM] and FEN1 inhibitor inconclusive.
For COc1ccc([C@]23Cc4cc(C#N)ccc4C(O2)c2c(cc(C)n(-c4ccccc4)c2=O)O3)cc1 the results were POLB inh -0.3%[22.9 µM].
CSC1=NC(=O)/C(=C\c2cccc3ccccc23)S1 was read as POLB inh 50.1µM*, POLI inh 25.1%, WRN helicase inh inconclusive, POLH inh -16.5%, Pol kappa inh -4.8% and FEN1 inhibitor -20.7%.
`OCC(O)CS` (configuration not stated) gave Pol kappa inh -2.3%[60.1 µM].
COc1ccc(-c2nc3n(n2)C(c2ccc(OC)c(OC)c2)C(C(=O)Nc2cccnc2)=C(C)N3)cc1 (configuration not stated) was read as POLB inh 0.7%, POLI inh 2.0%, POLH inh 50.1µM*, Pol kappa inh -7.6%[60.1 µM] and FEN1 inhibitor 17.2%.
Screening CSc1nc(=S)cc(C)[nH]1 returned POLB inh 1.7%, POLI inh inconclusive, WRN helicase inh 39.8µM*, POLH inh -1.7%, Pol kappa inh 5.5% and FEN1 inhibitor -13.0%.
`Clc1cccc[n+]1CCCCCC[n+]1ccccc1Cl` gave POLI inh -2.1%, Pol kappa inh -2.7% and FEN1 inhibitor 0.0%.
`Cc1cccc(NC(=O)CSc2nnc(-c3ccco3)c(-c3ccco3)n2)c1` gave POLB inh 25.1µM*, POLI inh inconclusive, WRN helicase inh 31.6µM*, POLH inh 39.8µM*, Pol kappa inh 79.4µM* and FEN1 inhibitor -25.0%.
For O=C(COc1ccccc1)NC1C(=O)N2C(C(=O)O)=C(Cl)CSC12 (configuration not stated) the results were POLB inh 14.5%, POLI inh inconclusive, WRN helicase inh -4.6%, POLH inh inconclusive, Pol kappa inh -36.1% and FEN1 inhibitor -14.7%.
O=C(Nc1nc2nc(-c3ccccc3)cc(=O)n2[nH]1)c1ccc(Cl)cc1 was read as POLB inh 22.4µM*, POLI inh -16.4%, POLH inh -8.7%, Pol kappa inh -17.7% and FEN1 inhibitor -11.9%.
Screening O=C(O)C1CC=CCC1C(=O)Nc1ccccc1 (configuration not stated) returned POLB inh 31.6µM*, POLI inh 10.4%, WRN helicase inh -7.5%, POLH inh inconclusive, Pol kappa inh -5.7% and FEN1 inhibitor -3.2%.
C[C@H](CC[C@@H]1OC1(C)C)C1CC[C@H]2[C@@H]3CC=C4C[C@@H](O)CC[C@]4(C)[C@H]3CC[C@]12C (some centres not stated) was read as Pol kappa inh 6.1%[19.4 µM].
COc1ccc(CCNc2nc3cc(OC)c(OC)cc3c3nc(-c4cccnc4)nn23)cc1OC was read as POLB inh inconclusive, POLI inh 6.7%, POLH inh -22.2%, Pol kappa inh 5.9% and FEN1 inhibitor -7.4%.
For Cc1sc2nc(CSC(C)C(=O)Nc3ccccn3)[nH]c(=O)c2c1C (configuration not stated) the results were POLI inh -15.1%, WRN helicase inh -7.7%, POLH inh 70.8µM*, Pol kappa inh -16.0% and FEN1 inhibitor 1.8%.
Screening CN(Cc1ccccc1)c1ccc(/C=C/c2nc3ccccc3s2)cc1 returned POLI inh 89.1µM*, Pol kappa inh 25.1µM* and FEN1 inhibitor 35.5µM*.
O=c1c([N+](=O)[O-])c(O)c2ccccc2n1Cc1ccccc1 was read as POLB inh 7.3%, POLI inh 5.7%, WRN helicase inh -11.0%, POLH inh -12.4%, Pol kappa inh -16.0% and FEN1 inhibitor 11.2µM*.
